Only some compounds are listed: those with a hit (about 8% of all), similar ones and a draw of the others.
SW480 rereplic: inducers of DNA re-replication in SW480 colon cancer cells; SW480 DNA re-replication, Hoechst DNA content imaging, 48 h; Potency, µM (highest dose often 46.1 µM), most hits filed as activators; hit rate 1.8% among 340,000; AID 624297; further: nearly all actives have a fitted effect of over 55% in size
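SW480 cells exposed to compounds for 48 hr at 37 C, 5% CO2, then Hoechst-stained 40 min. Nuclear DNA content imaged by fluorescence scanning (405 nm excitation, 500-530 nm emission); re-replication scored as increased high-intensity nuclei.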
KB-V1 MDR tox: KB-V1 MDR subline cytotoxicity; Potency, µM (titrated, usually from 46.1 µM), actives largely listed as cytotoxic; KB-V1 MDR cells viability, CellTiter-Glo, 72 h; hit rate 3.4% among 400,000; AID 1347076; further: nearly all actives have a fitted effect of over 60% in size
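KB-V1 MDR subline cells in DMEM (phenol-red free, 10% FBS) exposed to compounds in qHTS concentration series for 72 h at 37 degrees C. Viability read by CellTiter-Glo luminescence; concentration-effect curves fitted after normalization and correction.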
HT1080 IDH1KD tx: HT-1080 IDH1 knockdown cell toxicity (counter line). HT-1080 IDH1 knockdown viability, ATP luminescence, 48 h. Potency, µM (doses to about 46.1 µM), usual class: cytotoxic. hit rate 2% among 360,000. AID 686971
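Cytotoxicity counter-line: IDH1KD HT-1080, 48 h, CellTiter-Glo. Curves classed by r2, magnitude and activity.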
MCF10A rereplic: induces DNA re-replication in MCF 10a normal breast cells; hit rate 2.9% among 350,000; Potency, µM (highest dose often 46.1 µM), hits mostly activators; MCF 10A DNA re-replication, Hoechst nuclear intensity, 48 h; further: nearly all actives have a fitted effect of over 50% in size
HT1080NT lethal: kills 2HG-producing HT-1080-NT fibrosarcoma cells | HT-1080-NT fibrosarcoma viability, CellTiter-Glo ATP luminescence, 48 h | Potency, µM (titrated, usually from 46.1 µM), usual class: cytotoxic | hit rate 1.6% among 360,000;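 further: NT is the 2HG producing partner of a matched IDH1 knockdown line; nearly all actives have a fitted effect of over 55% in size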
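Luminescent CellTiter-Glo readout after 48 hours of compound exposure at 37 degrees C defined viability of HT-1080-NT cells. Activity was normalized to DMSO wells and cell-free media wells; concentration-response curves were fitted and assigned curve classes.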
KB-3-1 cytotox: kills parental KB-3-1 adenocarcinoma cells; Potency, µM (top dose mostly 46.1 µM), actives largely listed as cytotoxic; AID 1347075; KB-3-1 viability, CellTiter-Glo ATP luminescence, 72 h; hit rate 1.4% among 400,000; further: nearly all actives have a fitted effect of over 60% in size
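Here the drug-naive KB-3-1 line serves as comparator for MDR sub-line selectivity; cells received compound titrations, 72 h at 37 °C, then CellTiter-Glo readout.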
A number is an active result; . = inactive; ? = inconclusive; / = no result given; ! = a repeat was not active; [ ] = another dose, or the depositor's remark. The call rests on the fitted dose curve; in most records, active means well fitted curve in the direction sought with a large enough effect; inconclusive means small, poorly fitted or top-dose-only effect, or another doubt; inactive means no such curve, though single readings can be large; an effect the other way counts as inactive or inconclusive.

SMILES	SW480 rereplic	KB-V1 MDR tox	HT1080 IDH1KD tx	MCF10A rereplic	HT1080NT lethal	KB-3-1 cytotox
COc1ccc(CNC(=O)c2ccc(-c3nc(CSc4ccccc4)c(C)o3)cc2)cc1OC	/	.	/	/	/	.
O=C(NCc1ccccc1)c1cccc(COc2ccc3c(c2)CCC3)c1	.	16µM	.	.	.	.
COc1cccc(Nc2nc(C(N)C(C)C)cs2)n1 (centres undefined)	/	.	.	/	?	?
OC(CNc1ccnc2cc(Cl)ccc12)CNC1CCCCC1 (centres undefined)	23µM	?	21µM	?	21µM	?
Cc1cc(C)nc(-n2nc(C)c3c2N(Cc2ccccc2F)C(=O)CC3c2ccc(Cl)cc2)n1 (centres undefined)	/	.	/	/	/	.
S=C(NCCc1ccccc1)N1CCCC1	.	.	.	.	.	.
Cc1noc(C)c1COc1ccc(CC(=O)NCCc2ccccn2)cc1	.	.	.	.	?	.
Cc1ccc2c(c1)N(CC(=O)NC1CCC(C)CC1)C(=O)CO2 (centres undefined)	.	.	.	.	.	.
CC(C)C(=O)N1CCN(c2ccc(NC(=O)c3ccc([N+](=O)[O-])o3)cc2Cl)CC1	.	?	?	?	7.3µM	?
N=C1C(c2nc(-c3ccc(Cl)cc3)cs2)=C(O)CN1CCCN1CCOCC1	?	.	?	.	23µM	.
CN(C)c1ccc(/C=C/c2cc3ccccc3cn2)cc1	/	.	/	/	/	1.5µM
Nc1c(-c2ccccc2)cnc2c(-c3ccccc3)cnn12	.	.	.	.	.	.
Nc1nc(-c2ccccc2)c(-c2ccccc2)s1	.	.	.	.	.	.
O=C(C#Cc1ccccc1)c1ccco1	5.8µM	.	6.51µM	?	11.6µM	?
Cc1ccc(S(=O)(=O)N2CCN(C(=O)Cc3ccc4c(c3)OCCO4)CC2)cc1C	.	4.1µM	.	.	.	.
O=C(CSC1=NNC(c2ccccn2)S1)Nc1ccc(C(F)(F)F)cc1 (centres undefined)	?	.	4.1µM	?	15µM	?
Oc1c(Cl)cc(CN2CCOCC2)c2cccnc12	?	.	5.8µM	12µM	7.3µM	?
Fc1cccc(NC(=S)NNc2c3ccccc3nc3ccccc23)c1	.	?	20.6µM	.	?	?
Cc1cc(C(=O)N2CCN(c3cccc(C)c3C)CC2)c2c(C)nn(-c3ccccc3)c2n1	/	.	/	/	/	?
Cc1cccc(NC(=O)c2sc(-n3nc(C)c(Cc4ccc5c(c4)OCO5)c3C)nc2C)c1C	/	?	/	/	/	.
OCCN(CC(O)Cn1ccc2ccccc21)CC(O)Cn1ccc2ccccc21 (centres undefined)	.	15µM	.	.	.	.
CCN1CCN(c2nnc(-n3cccc3C(=O)Nc3cccc(OC)c3)s2)CC1	/	.	/	/	/	.
CN(Cc1ccccc1)CC(O)COc1ccc(CNCc2cccnc2)cc1 (centres undefined)	.	.	?	?	.	.
CCOC(=O)c1c(-c2ccc(OC)cc2)oc2ccc(OCc3ccccc3C)cc12	/	?	/	/	/	.
CN1CCN(CCCC(=O)c2ccc(C3CCCC3)cc2)CC1	?	.	33µM	?	?	?
SMILES	SW480 rereplic	KB-V1 MDR tox	HT1080 IDH1KD tx	MCF10A rereplic	HT1080NT lethal	KB-3-1 cytotox
O=C(Nc1ccccc1N1CCCC1)c1cccc(-c2cc3ccccc3oc2=O)c1	?	3.7µM	.	.	.	.
O=C(Nc1ccc(F)c(Cl)c1)C1CCCCC1	.	.	.	.	.	.
CC(C)CCNC(=O)c1ccc(NC(=O)N2CCCCc3ccccc32)cc1	/	?	/	/	/	.
Nc1cc2nn(-c3ccccc3)nc2cc1Cl	?	?	.	18.4µM	.	.
CCC(C(=O)Nc1nnc2n1CCS2)c1ccccc1 (centres undefined)	/	?	/	/	/	.
O=C(Cn1ncc2c3ccccc3n(Cc3cccc(Cl)c3)c2c1=O)NCCCN1CCCCC1	/	?	/	/	/	.
CCC1(C)NC(=O)N(CC(=O)c2cc(C)n(C3CC3)c2C)C1=O (centres undefined)	.	.	.	.	.	.
O=C(CSc1cccc[n+]1[O-])c1cc(Cl)ccc1Cl	?	.	2.31µM	.	.	.
COc1cccc(-c2ncn(CCc3ccccc3OC)c2C(C)C)c1	/	11.6µM	14.6µM	/	13µM	?
COc1cccc(NC(=O)Cn2c(=O)n(CCC(=O)NCc3ccccc3OC)c(=O)c3ccccc32)c1	/	.	/	/	/	.
CN(C(=O)/C(N=Nc1cccc(C(F)(F)F)c1)=C(\O)C(F)(F)F)c1ccccc1	.	?	?	?	11µM	.
Oc1ccc(/C=C/c2ccc3ccccc3n2)cc1	18µM	.	.	?	.	?
COc1cc(NC(=O)C2CCN(S(=O)(=O)c3ccc4c(c3)oc(=O)n4C)CC2)cc(OC)c1	/	.	/	/	/	.
Cn1cnnc1SCC(=O)Nc1ccc(C#N)cc1	/	.	/	/	/	.
COCCCNC(=O)c1c(NC(=O)Cc2coc3c(C)c(C)ccc23)sc2c1CCCC2	/	.	/	/	/	.
CCOc1cc(C2Nc3cccc4cccc(c34)N2)ccc1O	?	15µM	.	.	.	?
COC(=O)[C@@]1(Cc2ccccc2)[C@H]2C(=O)N(C)C(=O)[C@H]2[C@H]2CN=C(SCc3ccc(C#N)cc3)N21	3.7µM	.	.	.	.	.
Cn1c(=NC(=O)c2ccc(S(=O)(=O)N3CCCc4ccccc43)cc2)sc2cc(S(C)(=O)=O)ccc21	.	3.7µM	.	.	.	.
O=C(O)c1cc(-c2ccc(C(F)(F)F)cc2)nc2n[nH]c(-c3ccccc3)c12	/	.	/	/	/	.
COc1cccc2cc(-c3nnc(SCC(=O)Nc4ccc(NC(C)=O)cc4)n3C)oc12	.	.	.	.	.	?
O=C(NC(=S)Nc1ccc(N2CCCCC2)cc1)c1cccs1	?	.	4µM	?	1.3µM	.
COCCCNC(=O)c1c(NC(=O)c2cc(=O)c3ccccc3o2)sc2c1CCCC2	/	.	/	/	/	.
CNC(=O)c1ccc2nc(-c3ccccc3)c(-c3ccccc3)nc2c1	/	.	/	/	/	.
O=c1oc2cc(O)ccc2cc1-c1nc2c(s1)CCc1ccccc1-2	3.7µM	.	.	?	.	.
O=C1/C(=C/c2ccncc2)CCC/C1=C\c1ccncc1	2.6µM	?	4.1µM	3.7µM	4.6µM	7.3µM
Cc1ccc(OCCSc2nc3ccccc3n2CC(=O)N2CCOCC2)c(C)c1	/	.	/	/	/	.
COc1ccccc1C1(O)CCN(C(=O)c2cccs2)CC1	.	21µM	.	.	.	.
CCOc1ccc(NC(=O)C2CCN(C(=O)N3CC(C)Oc4ccc(Cl)cc43)CC2)cc1 (centres undefined)	/	.	/	/	/	.
C#CCN(C[C@@H]1[C@@H](OC(=O)NC2CCCC2)[C@@H](OC(=O)NC2CCCC2)Cn2c(=O)ccc(=O)n21)S(=O)(=O)c1ccc(C)cc1	/	.	8.2µM	/	7.31µM	.
COc1ccc(OC)c(N(CCN2C(=O)c3ccccc3C2=O)C(=O)CCl)c1	/	?	16µM	/	?	?
